Assay results reported in ChEMBL document CHEMBL1961873, “Compounds: GSK PKIS; Assays: Nanosyn kinase panel” (2012).

Tests used:
[1] = target: Sphingosine kinase 1 (Homo sapiens) (UniProt Q9NYA1); conditions: at 1 µM;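 also: mean SPHK1 inhibition value reported from the GSK PKIS kinase panel screen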
[2] = target: T1, Sphingosine kinase 2 (Homo sapiens) (UniProt Q9NRA0); conditions: at 0.1 µM
T1 sequence (whole entry): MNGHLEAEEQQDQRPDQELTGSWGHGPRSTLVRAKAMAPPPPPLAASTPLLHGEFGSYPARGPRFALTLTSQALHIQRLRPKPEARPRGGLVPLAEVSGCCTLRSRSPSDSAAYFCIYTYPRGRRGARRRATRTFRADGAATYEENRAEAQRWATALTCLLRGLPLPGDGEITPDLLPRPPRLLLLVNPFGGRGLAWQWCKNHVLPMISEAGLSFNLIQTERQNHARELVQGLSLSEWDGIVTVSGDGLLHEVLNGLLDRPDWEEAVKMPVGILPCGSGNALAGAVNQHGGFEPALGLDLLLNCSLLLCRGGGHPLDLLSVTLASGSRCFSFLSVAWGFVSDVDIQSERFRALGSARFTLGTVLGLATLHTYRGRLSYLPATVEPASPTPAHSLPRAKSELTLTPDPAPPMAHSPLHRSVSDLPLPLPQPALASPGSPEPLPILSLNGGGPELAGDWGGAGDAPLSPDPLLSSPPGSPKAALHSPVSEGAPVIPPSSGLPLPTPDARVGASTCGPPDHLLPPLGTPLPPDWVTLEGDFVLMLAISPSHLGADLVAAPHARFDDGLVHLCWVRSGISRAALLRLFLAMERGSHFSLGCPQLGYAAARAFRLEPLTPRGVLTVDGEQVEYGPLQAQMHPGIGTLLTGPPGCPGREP

[3] = target: T1, Sphingosine kinase 2 (Homo sapiens); conditions: at 1 µM
[4] = target: Casein kinase II subunit alpha (Homo sapiens) (UniProt P68400); conditions: at 0.1 µM
Chain of Casein kinase II subunit alpha (Homo sapiens) (P68400 whole entry, looked up): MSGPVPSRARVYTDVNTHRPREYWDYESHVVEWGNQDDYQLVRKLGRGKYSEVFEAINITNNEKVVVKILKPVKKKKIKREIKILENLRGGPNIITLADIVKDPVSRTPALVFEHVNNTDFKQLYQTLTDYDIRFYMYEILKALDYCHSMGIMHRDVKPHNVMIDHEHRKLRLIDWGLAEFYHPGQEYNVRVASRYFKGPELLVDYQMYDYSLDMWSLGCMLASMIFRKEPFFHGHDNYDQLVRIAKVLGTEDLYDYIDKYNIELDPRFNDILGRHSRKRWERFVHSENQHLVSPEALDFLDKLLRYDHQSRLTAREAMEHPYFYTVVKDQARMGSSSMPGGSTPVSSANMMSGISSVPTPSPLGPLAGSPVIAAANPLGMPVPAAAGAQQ

[5] = target: Casein kinase II subunit alpha (Homo sapiens) (UniProt P68400); conditions: at 1 µM
[6] = target: T2, Inhibitor of nuclear factor kappa-B kinase subunit alpha (Homo sapiens) (UniProt O15111); conditions: at 0.1 µM
T2 sequence (whole entry): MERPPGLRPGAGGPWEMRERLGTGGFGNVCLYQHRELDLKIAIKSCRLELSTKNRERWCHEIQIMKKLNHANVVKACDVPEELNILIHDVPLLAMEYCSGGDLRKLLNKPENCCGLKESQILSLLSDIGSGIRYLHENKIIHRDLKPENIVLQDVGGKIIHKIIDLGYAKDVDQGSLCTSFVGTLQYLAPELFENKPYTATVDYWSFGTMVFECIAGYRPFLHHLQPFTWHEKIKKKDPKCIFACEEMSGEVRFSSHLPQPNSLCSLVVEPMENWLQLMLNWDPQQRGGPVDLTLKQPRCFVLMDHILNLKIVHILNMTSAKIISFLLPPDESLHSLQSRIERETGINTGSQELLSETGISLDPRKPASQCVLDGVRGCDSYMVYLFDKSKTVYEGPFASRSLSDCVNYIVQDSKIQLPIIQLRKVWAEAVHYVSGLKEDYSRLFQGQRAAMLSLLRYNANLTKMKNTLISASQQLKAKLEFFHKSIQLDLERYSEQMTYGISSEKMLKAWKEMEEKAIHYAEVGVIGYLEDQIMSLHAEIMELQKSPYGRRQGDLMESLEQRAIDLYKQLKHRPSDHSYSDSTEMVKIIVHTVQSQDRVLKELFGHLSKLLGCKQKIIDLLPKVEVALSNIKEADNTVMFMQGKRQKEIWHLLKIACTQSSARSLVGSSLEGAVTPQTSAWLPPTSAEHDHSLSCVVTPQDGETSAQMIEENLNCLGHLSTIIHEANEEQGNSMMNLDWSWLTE

[7] = target: T2, Inhibitor of nuclear factor kappa-B kinase subunit alpha (Homo sapiens); conditions: at 1 µM
[8] = target: T3, Inhibitor of nuclear factor kappa-B kinase subunit beta (Homo sapiens) (UniProt O14920); conditions: at 0.1 µM
T3 sequence (whole entry): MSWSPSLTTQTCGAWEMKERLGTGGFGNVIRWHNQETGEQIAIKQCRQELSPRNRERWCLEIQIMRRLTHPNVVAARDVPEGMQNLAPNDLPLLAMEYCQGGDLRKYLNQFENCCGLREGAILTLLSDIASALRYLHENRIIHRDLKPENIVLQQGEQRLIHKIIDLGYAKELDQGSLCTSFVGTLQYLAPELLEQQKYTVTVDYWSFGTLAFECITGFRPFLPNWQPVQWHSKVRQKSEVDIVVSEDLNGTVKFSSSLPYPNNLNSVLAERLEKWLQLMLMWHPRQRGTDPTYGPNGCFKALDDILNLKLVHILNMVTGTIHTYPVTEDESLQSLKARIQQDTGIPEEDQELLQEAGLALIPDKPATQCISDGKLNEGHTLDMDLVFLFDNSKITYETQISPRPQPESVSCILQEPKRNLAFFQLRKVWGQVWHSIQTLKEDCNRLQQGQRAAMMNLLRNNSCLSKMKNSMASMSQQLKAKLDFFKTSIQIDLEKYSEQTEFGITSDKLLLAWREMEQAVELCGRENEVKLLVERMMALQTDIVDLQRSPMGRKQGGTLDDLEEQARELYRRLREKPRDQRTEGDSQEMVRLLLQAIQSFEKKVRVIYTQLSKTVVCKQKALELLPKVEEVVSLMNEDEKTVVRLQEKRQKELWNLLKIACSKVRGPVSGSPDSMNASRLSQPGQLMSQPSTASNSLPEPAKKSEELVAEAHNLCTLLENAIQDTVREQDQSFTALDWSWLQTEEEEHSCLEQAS

[9] = target: T3, Inhibitor of nuclear factor kappa-B kinase subunit beta (Homo sapiens); conditions: at 1 µM
[10] = target: T4, Inhibitor of nuclear factor kappa-B kinase subunit epsilon (Homo sapiens) (UniProt Q14164); conditions: at 0.1 µM
T4 sequence (whole entry): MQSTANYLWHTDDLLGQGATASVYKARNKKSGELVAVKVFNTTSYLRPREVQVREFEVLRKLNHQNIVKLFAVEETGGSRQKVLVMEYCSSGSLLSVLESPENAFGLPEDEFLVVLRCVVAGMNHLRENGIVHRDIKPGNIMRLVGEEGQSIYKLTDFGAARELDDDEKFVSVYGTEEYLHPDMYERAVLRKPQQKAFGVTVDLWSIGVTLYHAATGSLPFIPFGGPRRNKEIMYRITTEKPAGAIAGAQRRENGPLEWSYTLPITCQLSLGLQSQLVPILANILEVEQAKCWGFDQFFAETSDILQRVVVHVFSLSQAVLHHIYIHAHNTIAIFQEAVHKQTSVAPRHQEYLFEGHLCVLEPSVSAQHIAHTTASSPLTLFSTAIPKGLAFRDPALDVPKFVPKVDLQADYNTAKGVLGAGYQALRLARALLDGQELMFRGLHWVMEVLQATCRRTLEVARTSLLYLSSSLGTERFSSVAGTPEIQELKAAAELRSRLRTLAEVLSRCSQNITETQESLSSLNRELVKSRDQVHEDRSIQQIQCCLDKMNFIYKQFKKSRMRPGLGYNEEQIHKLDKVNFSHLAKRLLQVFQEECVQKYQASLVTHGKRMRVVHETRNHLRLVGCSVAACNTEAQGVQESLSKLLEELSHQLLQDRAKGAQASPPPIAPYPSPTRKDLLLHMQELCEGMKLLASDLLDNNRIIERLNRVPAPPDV

[11] = target: T4, Inhibitor of nuclear factor kappa-B kinase subunit epsilon (Homo sapiens); conditions: at 1 µM
[12] = target: T5, Serine/threonine-protein kinase Nek1 (Homo sapiens) (UniProt Q96PY6); conditions: at 0.1 µM
T5 sequence (whole entry): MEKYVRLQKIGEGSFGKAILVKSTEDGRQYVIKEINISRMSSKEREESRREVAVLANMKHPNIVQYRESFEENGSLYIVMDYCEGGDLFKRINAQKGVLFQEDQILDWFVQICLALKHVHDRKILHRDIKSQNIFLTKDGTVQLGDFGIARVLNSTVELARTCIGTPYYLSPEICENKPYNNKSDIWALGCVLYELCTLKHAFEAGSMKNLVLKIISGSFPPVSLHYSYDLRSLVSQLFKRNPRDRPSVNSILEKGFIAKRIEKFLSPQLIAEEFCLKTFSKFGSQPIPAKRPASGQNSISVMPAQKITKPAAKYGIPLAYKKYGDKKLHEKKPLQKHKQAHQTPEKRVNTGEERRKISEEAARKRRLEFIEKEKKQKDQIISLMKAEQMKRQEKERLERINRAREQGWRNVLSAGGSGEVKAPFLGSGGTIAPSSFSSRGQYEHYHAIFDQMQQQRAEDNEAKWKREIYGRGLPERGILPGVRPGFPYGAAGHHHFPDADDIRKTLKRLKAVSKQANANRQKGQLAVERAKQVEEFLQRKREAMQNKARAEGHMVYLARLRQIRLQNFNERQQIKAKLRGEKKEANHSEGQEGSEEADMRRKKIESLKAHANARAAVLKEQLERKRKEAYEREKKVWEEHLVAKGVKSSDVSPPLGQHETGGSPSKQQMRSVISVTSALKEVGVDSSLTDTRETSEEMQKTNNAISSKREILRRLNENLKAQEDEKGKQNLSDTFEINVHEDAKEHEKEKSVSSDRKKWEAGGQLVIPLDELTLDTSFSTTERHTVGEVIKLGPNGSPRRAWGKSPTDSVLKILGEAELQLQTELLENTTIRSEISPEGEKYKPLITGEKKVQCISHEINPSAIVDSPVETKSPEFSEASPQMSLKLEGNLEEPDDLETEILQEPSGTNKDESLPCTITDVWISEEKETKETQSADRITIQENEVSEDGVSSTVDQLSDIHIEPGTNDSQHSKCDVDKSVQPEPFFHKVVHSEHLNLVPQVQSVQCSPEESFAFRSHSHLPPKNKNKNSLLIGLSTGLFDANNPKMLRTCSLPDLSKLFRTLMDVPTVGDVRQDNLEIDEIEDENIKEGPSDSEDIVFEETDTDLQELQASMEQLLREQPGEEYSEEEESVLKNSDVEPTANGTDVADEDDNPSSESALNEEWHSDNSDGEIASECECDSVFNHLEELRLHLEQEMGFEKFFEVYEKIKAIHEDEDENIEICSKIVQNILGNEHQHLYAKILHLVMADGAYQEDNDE

[13] = target: T5, Serine/threonine-protein kinase Nek1 (Homo sapiens); conditions: at 1 µM
[14] = target: T6, Serine/threonine-protein kinase Nek2 (Homo sapiens) (UniProt P51955); conditions: at 0.1 µM
T6 sequence (whole entry): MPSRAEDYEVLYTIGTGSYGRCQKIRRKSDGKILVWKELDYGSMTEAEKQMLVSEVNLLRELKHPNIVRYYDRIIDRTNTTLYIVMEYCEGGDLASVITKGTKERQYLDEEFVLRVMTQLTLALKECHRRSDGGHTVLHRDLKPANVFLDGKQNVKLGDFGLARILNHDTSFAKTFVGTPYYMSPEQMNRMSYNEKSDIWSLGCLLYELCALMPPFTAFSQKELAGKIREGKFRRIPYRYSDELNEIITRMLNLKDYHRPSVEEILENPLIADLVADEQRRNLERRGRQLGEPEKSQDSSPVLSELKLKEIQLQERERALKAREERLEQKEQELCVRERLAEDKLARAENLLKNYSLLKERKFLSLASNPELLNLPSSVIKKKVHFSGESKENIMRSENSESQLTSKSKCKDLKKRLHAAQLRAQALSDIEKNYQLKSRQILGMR

[15] = target: T6, Serine/threonine-protein kinase Nek2 (Homo sapiens); conditions: at 1 µM
[16] = target: Serine/threonine-protein kinase Nek6 (Homo sapiens) (UniProt Q9HC98); conditions: at 0.1 µM
Chain of Serine/threonine-protein kinase Nek6 (Homo sapiens) (Q9HC98 whole entry): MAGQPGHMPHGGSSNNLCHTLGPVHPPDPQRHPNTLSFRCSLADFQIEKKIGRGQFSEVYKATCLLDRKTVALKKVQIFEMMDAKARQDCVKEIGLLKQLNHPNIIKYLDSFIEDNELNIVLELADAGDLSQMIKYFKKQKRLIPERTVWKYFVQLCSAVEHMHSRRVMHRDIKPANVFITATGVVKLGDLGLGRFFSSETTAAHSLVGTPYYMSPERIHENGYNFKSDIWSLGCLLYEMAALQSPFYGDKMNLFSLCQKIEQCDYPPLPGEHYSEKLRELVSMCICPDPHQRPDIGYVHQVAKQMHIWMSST

[17] = target: Serine/threonine-protein kinase Nek6 (Homo sapiens) (UniProt Q9HC98); conditions: at 1 µM
[18] = target: Serine/threonine-protein kinase Nek7 (Homo sapiens) (UniProt Q8TDX7); conditions: at 0.1 µM
Chain of Serine/threonine-protein kinase Nek7 (Homo sapiens) (Q8TDX7 whole entry, looked up): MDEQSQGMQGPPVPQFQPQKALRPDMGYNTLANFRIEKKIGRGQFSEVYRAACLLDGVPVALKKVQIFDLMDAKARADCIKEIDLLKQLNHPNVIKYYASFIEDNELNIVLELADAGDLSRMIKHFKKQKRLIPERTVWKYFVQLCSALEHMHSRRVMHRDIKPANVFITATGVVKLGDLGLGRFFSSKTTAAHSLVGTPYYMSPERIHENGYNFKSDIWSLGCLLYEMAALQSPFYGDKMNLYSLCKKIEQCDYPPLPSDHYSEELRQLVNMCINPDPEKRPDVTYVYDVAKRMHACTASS

[19] = target: Serine/threonine-protein kinase Nek7 (Homo sapiens) (UniProt Q8TDX7); conditions: at 1 µM
[20] = target: T7, Serine/threonine-protein kinase Nek9 (Homo sapiens) (UniProt Q8TD19); conditions: at 0.1 µM;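 also: reported value is the mean percent inhibition of NEK9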
T7 sequence (whole entry): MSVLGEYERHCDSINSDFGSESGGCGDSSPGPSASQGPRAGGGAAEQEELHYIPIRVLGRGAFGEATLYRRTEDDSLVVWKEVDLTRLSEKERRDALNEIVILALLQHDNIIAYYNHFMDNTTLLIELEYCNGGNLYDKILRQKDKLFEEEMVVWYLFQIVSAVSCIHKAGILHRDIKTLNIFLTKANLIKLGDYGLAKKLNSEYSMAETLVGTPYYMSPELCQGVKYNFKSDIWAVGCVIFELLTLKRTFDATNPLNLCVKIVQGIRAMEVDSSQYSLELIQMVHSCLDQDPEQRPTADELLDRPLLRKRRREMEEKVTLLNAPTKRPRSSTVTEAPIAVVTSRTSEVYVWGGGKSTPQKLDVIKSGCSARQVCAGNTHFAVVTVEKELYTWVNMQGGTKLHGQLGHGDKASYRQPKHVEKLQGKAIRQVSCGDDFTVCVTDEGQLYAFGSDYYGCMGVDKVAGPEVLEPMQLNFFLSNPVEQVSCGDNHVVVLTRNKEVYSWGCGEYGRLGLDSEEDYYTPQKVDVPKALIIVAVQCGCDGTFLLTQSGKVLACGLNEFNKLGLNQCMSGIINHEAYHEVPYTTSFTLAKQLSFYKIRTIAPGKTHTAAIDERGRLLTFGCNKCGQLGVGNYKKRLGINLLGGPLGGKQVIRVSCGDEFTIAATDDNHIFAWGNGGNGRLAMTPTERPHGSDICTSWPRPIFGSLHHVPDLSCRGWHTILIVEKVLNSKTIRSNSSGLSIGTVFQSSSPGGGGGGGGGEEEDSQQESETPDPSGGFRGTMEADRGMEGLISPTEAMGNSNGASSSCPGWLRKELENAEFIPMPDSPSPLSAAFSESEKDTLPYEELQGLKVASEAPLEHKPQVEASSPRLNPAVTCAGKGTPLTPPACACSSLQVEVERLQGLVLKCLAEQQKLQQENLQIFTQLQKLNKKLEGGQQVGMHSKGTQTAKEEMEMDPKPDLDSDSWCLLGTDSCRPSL

Chain of Sphingosine kinase 1 (Homo sapiens) (Q9NYA1 whole entry): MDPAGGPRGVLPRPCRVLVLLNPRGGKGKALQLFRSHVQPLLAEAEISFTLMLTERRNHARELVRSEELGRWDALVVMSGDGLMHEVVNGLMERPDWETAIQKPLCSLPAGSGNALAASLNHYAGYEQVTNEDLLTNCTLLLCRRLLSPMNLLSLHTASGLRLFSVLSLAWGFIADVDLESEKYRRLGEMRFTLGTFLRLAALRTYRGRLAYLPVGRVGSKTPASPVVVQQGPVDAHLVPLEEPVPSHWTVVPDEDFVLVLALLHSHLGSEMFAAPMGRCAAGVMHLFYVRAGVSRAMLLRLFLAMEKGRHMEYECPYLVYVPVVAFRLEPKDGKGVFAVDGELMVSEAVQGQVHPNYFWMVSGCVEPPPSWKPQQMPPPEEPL

Compound	inhibition [1]	inhibition [2]	inhibition [3]	inhibition [4]	inhibition [5]	inhibition [6]	inhibition [7]	inhibition [8]	inhibition [9]	inhibition [10]	inhibition [11]	inhibition [12]	inhibition [13]	inhibition [14]	inhibition [15]	inhibition [16]	inhibition [17]	inhibition [18]	inhibition [19]	inhibition [20]
Nc1nccc(-c2c(-c3ccc(F)cc3)ncn2CCCN2CCOCC2)n1	-6.06%	-0.3%	0.84%	2.78%	4.35%	3.83%	5.27%	6.3%	5.49%	4.76%	5.9%	2.11%	3.63%	4.66%	5.54%	3.27%	0.28%	5.79%	4.4%	9.19%
Oc1cccc(-c2nc(-c3ccccc3)[nH]c2-c2ccncc2)c1	-1.58%	0.02%	-1.65%	3.96%	9.51%	2.95%	5.47%	5.25%	3.12%	5.43%	4.72%	2.81%	3.39%	3.98%	4.3%	-0.13%	4.45%	4.5%	5.32%	9.92%
CN(C)c1cc2c(Nc3ccc4c(cnn4Cc4ccccc4)c3)ncnc2cn1	-2%	-0.22%	-1.13%	1.2%	-0.12%	3.64%	8.41%	3.68%	3.14%	3.9%	3.38%	0.59%	2.49%	3.29%	3.45%	0.57%	2.34%	1.52%	1.66%	6.89%
